We go through eight compounds from ChEMBL document CHEMBL1961873, “Compounds: GSK PKIS; Assays: Nanosyn kinase panel” (2012).

Test [1] concerns the target T1, Ephrin type-B receptor 2 (Homo sapiens) (UniProt P29323).
T1 sequence (whole entry): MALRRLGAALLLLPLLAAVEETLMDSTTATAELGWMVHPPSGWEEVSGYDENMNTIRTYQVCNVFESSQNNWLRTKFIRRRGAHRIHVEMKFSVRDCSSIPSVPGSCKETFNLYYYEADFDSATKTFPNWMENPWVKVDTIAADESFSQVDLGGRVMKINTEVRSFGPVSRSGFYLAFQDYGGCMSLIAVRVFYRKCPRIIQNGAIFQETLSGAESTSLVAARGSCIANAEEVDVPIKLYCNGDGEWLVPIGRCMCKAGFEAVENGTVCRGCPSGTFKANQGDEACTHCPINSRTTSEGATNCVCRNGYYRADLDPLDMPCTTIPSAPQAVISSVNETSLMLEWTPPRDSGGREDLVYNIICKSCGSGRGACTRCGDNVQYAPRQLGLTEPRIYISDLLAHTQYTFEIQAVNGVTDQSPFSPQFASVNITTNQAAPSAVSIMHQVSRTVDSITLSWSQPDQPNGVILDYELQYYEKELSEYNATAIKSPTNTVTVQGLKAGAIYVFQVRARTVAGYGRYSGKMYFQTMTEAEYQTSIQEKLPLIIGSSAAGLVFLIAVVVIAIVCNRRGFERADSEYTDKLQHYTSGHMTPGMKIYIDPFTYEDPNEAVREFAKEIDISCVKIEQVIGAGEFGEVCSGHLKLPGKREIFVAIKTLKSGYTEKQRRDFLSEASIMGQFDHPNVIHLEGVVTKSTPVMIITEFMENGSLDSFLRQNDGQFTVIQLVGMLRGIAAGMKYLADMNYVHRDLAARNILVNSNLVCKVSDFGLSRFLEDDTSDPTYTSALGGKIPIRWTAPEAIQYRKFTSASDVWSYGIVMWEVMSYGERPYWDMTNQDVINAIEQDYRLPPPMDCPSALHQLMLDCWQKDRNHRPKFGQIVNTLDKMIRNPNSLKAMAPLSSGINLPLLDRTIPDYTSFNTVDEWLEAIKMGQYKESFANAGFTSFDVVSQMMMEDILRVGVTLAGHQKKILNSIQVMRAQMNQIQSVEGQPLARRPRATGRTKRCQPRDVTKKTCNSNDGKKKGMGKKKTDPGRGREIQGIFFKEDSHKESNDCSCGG
As to conditions: at 1 µM.

Test [2] concerns the target T2, Ephrin type-B receptor 3 (Homo sapiens) (UniProt P54753).
T2 sequence (whole entry): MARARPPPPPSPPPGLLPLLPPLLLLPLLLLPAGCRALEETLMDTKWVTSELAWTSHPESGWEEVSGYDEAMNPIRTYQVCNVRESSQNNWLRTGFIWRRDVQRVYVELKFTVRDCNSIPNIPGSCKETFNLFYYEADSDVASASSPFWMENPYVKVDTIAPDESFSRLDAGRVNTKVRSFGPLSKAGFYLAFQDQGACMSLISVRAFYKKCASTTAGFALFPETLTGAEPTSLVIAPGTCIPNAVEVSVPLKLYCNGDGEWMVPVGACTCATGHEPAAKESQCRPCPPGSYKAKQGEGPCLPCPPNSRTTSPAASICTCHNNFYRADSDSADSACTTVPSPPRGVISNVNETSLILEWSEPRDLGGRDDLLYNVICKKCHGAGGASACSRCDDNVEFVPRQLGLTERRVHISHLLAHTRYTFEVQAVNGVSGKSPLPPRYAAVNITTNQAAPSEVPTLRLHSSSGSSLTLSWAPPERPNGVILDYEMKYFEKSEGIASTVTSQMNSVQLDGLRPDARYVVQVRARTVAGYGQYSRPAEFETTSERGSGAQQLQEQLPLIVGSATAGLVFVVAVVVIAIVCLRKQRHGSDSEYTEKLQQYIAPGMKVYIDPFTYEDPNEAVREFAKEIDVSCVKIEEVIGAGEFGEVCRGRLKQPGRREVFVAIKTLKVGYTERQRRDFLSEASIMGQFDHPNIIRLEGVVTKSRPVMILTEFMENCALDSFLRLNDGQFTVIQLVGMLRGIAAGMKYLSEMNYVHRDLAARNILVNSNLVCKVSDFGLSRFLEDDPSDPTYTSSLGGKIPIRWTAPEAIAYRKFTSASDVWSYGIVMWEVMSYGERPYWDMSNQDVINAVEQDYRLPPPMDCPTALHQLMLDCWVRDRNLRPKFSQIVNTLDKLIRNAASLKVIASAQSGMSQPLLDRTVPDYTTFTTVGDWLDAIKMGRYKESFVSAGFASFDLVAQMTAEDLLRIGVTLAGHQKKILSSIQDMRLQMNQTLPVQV
As to conditions: at 0.1 µM.

The target of test [3] is T2, Ephrin type-B receptor 3 (Homo sapiens). As to conditions: at 1 µM.
Test [4] has as its target T3, Ephrin type-B receptor 4 (Homo sapiens) (UniProt P54760).
T3 sequence (whole entry): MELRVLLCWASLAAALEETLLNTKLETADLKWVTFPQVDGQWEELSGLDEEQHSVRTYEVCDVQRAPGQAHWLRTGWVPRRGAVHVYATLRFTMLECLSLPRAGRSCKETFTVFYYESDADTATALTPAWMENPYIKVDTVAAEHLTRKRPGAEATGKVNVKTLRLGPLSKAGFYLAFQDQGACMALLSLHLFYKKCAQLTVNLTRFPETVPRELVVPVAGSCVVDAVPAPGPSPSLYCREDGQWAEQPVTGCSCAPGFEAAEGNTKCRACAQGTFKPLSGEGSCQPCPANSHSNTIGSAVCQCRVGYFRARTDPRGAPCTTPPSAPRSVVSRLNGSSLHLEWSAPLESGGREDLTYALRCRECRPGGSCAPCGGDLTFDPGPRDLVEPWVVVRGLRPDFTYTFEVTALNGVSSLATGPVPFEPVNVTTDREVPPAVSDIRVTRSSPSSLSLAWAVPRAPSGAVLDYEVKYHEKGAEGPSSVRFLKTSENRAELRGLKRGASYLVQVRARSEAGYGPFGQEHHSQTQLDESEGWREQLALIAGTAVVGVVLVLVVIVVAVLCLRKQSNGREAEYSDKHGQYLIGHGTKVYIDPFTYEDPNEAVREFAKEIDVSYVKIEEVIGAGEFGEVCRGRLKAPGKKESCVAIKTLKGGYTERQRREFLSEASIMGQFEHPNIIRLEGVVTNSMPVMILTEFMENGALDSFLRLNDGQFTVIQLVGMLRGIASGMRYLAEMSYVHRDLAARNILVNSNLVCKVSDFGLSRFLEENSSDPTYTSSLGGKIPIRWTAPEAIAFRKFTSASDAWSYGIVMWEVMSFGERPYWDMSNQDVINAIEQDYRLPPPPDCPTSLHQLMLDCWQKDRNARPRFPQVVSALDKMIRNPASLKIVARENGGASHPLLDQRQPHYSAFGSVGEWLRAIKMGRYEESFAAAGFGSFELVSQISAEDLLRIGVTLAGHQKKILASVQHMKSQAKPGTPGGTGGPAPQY
As to conditions: at 0.1 µM.

Test [5] concerns the target T3, Ephrin type-B receptor 4 (Homo sapiens). As to conditions: at 1 µM.
Test [6] has as its target Receptor tyrosine-protein kinase erbB-2 (Homo sapiens) (UniProt P04626). As to conditions: at 0.1 µM.
For test [7] the target is unchanged. As to conditions: at 1 µM.
The target of test [8] is Receptor tyrosine-protein kinase erbB-4 (Homo sapiens) (UniProt Q15303). As to conditions: at 0.1 µM.
Chain of Receptor tyrosine-protein kinase erbB-4 (Homo sapiens) (Q15303 whole entry): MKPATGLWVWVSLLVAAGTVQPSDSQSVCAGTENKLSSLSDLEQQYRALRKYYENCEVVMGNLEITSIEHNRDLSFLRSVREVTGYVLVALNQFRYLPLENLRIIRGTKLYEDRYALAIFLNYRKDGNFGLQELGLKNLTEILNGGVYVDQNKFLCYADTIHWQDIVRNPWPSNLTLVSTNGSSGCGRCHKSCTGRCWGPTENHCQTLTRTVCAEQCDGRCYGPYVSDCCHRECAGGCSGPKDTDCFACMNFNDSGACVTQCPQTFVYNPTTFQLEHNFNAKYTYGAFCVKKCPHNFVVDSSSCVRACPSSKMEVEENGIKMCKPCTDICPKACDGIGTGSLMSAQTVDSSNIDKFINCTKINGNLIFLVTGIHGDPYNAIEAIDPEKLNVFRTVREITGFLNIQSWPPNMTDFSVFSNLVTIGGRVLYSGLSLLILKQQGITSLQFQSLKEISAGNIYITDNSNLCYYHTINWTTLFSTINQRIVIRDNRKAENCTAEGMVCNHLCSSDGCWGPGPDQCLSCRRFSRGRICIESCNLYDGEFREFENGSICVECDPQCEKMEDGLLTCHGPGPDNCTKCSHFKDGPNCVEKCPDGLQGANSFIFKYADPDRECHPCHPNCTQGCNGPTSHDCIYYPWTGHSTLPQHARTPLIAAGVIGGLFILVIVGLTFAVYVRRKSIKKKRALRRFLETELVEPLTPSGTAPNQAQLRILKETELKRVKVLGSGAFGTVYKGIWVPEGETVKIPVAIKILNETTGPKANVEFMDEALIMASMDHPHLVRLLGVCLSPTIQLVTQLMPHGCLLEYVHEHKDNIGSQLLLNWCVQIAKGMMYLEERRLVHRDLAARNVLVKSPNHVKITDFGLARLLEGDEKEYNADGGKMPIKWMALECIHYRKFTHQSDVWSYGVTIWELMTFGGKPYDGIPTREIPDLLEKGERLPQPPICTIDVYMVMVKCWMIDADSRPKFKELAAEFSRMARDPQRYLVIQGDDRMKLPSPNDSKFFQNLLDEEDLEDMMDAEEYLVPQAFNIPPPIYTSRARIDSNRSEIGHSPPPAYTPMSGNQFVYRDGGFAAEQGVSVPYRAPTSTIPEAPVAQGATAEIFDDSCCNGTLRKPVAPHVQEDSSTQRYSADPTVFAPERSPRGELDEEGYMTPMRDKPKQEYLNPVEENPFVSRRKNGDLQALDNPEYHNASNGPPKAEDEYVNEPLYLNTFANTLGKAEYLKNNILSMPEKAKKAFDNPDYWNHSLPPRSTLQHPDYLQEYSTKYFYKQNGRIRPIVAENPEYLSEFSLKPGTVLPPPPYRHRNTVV
The target is the same in test [9]. As to conditions: at 1 µM.
Test [10] has as its target Tyrosine-protein kinase Fer (Homo sapiens) (UniProt P16591). As to conditions: at 0.1 µM.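 Also: reported figures are averaged percent inhibition of FER.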

Chain of Tyrosine-protein kinase Fer (Homo sapiens) (P16591 whole entry, looked up): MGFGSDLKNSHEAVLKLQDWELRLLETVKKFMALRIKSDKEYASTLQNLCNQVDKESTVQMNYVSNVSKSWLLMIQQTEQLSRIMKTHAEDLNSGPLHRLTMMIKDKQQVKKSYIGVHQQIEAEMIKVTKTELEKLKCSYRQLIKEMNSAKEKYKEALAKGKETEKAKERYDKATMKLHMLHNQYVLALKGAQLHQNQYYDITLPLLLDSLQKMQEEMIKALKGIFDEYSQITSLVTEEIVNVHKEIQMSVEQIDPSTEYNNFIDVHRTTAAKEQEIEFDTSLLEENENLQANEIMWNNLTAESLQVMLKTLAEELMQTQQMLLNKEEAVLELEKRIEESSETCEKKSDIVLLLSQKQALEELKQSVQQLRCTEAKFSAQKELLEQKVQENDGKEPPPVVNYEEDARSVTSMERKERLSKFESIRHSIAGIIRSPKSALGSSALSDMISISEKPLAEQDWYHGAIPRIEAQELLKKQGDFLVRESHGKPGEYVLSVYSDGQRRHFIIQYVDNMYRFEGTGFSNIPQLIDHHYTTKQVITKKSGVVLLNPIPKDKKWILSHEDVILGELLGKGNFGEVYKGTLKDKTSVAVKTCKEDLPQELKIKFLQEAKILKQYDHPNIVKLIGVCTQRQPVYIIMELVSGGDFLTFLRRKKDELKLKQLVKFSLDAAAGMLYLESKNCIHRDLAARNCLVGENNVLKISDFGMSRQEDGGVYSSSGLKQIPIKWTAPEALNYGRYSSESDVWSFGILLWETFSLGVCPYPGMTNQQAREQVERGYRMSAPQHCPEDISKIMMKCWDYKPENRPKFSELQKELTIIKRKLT
Chain of Receptor tyrosine-protein kinase erbB-2 (Homo sapiens) (P04626 whole entry): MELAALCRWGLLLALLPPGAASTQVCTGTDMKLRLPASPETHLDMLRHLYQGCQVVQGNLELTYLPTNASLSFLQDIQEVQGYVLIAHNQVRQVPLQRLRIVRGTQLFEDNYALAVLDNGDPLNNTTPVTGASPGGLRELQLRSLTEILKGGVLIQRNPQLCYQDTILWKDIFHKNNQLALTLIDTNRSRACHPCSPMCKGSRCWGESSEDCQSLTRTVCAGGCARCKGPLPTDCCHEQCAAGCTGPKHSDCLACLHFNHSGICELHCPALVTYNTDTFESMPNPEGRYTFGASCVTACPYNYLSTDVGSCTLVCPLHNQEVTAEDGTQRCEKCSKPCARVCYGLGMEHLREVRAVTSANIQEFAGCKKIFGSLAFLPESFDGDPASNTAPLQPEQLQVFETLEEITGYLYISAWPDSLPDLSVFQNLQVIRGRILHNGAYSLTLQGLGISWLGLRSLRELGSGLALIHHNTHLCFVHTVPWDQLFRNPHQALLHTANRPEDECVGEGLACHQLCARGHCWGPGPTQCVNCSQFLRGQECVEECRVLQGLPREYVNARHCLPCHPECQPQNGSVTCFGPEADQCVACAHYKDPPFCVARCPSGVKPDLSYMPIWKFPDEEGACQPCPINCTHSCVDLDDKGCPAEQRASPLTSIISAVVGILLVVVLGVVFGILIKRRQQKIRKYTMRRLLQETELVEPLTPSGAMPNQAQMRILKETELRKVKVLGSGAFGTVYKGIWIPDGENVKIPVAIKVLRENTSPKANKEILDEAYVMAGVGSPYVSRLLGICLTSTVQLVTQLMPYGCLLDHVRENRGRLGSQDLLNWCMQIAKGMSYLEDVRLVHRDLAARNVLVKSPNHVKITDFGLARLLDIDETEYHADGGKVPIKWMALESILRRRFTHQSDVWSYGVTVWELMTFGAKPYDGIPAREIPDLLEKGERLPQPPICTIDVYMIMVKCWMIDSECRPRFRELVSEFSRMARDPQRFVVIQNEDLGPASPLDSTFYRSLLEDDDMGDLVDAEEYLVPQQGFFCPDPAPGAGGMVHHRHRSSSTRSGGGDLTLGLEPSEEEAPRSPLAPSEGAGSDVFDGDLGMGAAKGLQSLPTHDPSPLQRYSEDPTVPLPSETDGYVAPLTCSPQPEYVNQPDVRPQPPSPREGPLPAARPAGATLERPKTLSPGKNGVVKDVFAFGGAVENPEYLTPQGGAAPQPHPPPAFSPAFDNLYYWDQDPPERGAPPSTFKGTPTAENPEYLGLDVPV

Consider `Nc1ncnc2occ(-c3ccc(NC(=O)Nc4cc(C(F)(F)F)cc(C(F)(F)F)c4)cc3)c12`, for which the inhibition in test [1] was 68.2%; in test [2] it was 6.66%; in test [3], 27.9%; in test [4], 9.24%; in [5], 41.4%; in [6], -1.28%. The inhibition in test [7] was -3.43%; in test [8], 9.75%; in test [9], 5.89%; in [10] it was 1.71%.

On to `COc1cc(C=NNc2ncnc3c2cnn3-c2ccccc2)ccc1O`, for which the inhibition in test [1] was 18.2%; in [2], 3.59%; in [3], -2.55%; in test [4], 2.58%; in [5], 9.64%; in test [6] it was 1.75%. Moreover, the inhibition in test [7] is -2.49%; in [8] it was 3.71%; in [9] it was 6.51%; in test [10], -3.39%.

On to `CN1CCC(C(=O)Nc2n[nH]c3nnc(-c4ccccc4)cc23)CC1`, for which the inhibition in test [1] turned out to be 3.41%; in [2] it was 6.23%; in test [3], 4.08%; in test [4], 2.18%; in test [5], 1.12%; in test [6] it was 5.08%. For the same compound, the inhibition came to 14.2% in [7], 17.7% in test [8], 24.2% in [9] and 3.91% in test [10].

For `COc1ccc2cc(-c3c(-c4ccncc4)nc(-c4ccc([S+](C)[O-])cc4)n3C)ccc2c1` (stereo not given), the inhibition in test [1] turned out to be 6.51%; in [2] it was 5.38%; in test [3], 4.12%; in test [4], 2.71%; in test [5], 6.99%; in test [6], 2.07%. The inhibition in test [7] was -0.38%; in test [8] it was 12.1%; in test [9], 23.1%; in test [10], 1.4%.

With `COc1ccc(-c2nn3ncccc3c2-c2ccnc(Nc3ccc(Cl)c(C(F)(F)F)c3)n2)cc1`, the inhibition in test [1] is 10%; in test [2] it was 3.56%; in [3] it was 4.88%; in [4], 3.3%; in [5], -0.34%; in [6], 3.66%. In addition, the inhibition in test [7] amounted to 7.66%; in test [8], 16%; in test [9], 51.5%; in [10], 1.3%.

In the case of `Cc1ccc(NC(=O)c2ccnc(N3CCCC3)c2)cc1-c1ccc(C(=O)NCC2CC2)cc1`, the inhibition in test [1] is 6.65%; in [2] it was 1.72%; in [3] it was -1.41%; in test [4], -3.04%; in [5] it was -2.95%; in test [6] it was 2.34%. The inhibition in test [7] was -3.44%; in test [8], 6.37%; in test [9] it was 5.79%; in [10], 0.77%.

Take `[O-][S+]1CCN(Cc2ccc(-c3ccc4ncnc(Nc5ccc(OCc6ccccc6)c(F)c5)c4c3)o2)CC1`: the inhibition is -0.23% in [1]; 3.15% in test [2]; 1.61% in test [3]; 0.35% in test [4]; 2.22% in test [5]; 20.4% in test [6]. For the same compound, the inhibition in test [7] was 75.1%; in test [8], 68.7%; in [9] it was 88.7%; in [10], 3.77%.

As for `COc1cc(C)c(NC(=O)CN(C)C)cc1Nc1nc(Nc2cccc(F)c2C(N)=O)c2cc[nH]c2n1`, the inhibition in test [1] was found to be 8.75%; in test [2], 4.52%; in test [3], 0.2%; in test [4], 2.62%; in test [5], 1.31%; in test [6], 0.48%. The inhibition is -0.4% in [7], 10.4% in test [8], 32.1% in test [9] and 81.8% in [10].
